# Assay outcomes deposited in PubChem by National Center for Advancing Translational Sciences (NCATS).
# This is a sample that favours compounds with a hit; in the whole collection about 7.8% have one here.
# HCV inhibitor: blocks hepatitis C virus; Huh7.5.1 HCVcc-Cre infection, luciferase reporter, 44 h; Potency, µM (highest dose often 41.8 µM), inactives show top-dose activity change, negative = inhibition, usual class: inhibitors; hit rate 3.4% among 340,000; AID 651820; active means well fitted inhibition curve with a large enough effect; inconclusive means small, poorly fitted or top-dose-only effect, or another doubt; inactive means no such curve, though single readings can be large or run the other way; further: potency means the concentration at half of the fitted maximal effect
#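 Seed cells (1,000/well) for 4 h; treat with compound and infect with HCVcc-Cre, moi about 0.5. Incubate 44 h, then detect luciferase activity.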
# Vaccinia mCherry: inhibitors of vaccinia virus infection (mCherry reporter signal); Vaccinia virus mCherry reporter infection, fluorescence; Potency, µM (titrated, usually from 36.5 µM), for the others: at the top dose activity change, negative = inhibition, hits mostly inhibitors; hit rate 0.63% among 310,000; AID 720579; calls by dose curve; tested in A549 cells; further: potency means the concentration at half of the fitted maximal effect; nearly all actives have a fitted effect of over 35% in size
# HCMV inh: human cytomegalovirus inhibition; HFF cells, HCMV-luciferase reporter, 72 h; hits give low values; activity change, negative = inhibition, % at 57.5 µM; hit rate 4.5% among 410,000; in the data active means activity change below about -60%; inconclusive means no clear call, values can overlap the other calls; inactive means above about -39%
#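 Two compound doses tested in HFFs infected with HCMV-luciferase, MOI 1 PFU/cell, 72 h at 37C. Lysate luminescence read with OneGlo; data normalized against buffer-only and 10uM Salinomycin inhibitor controls.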
# Vaccinia Venus: vaccinia inhibition (Venus reporter); Vaccinia virus Venus reporter expression, fluorescence; Potency, µM (titrated, usually from 36.5 µM), without a hit: at the highest dose activity change, negative = inhibition, usual class: inhibitors; hit rate 0.46% among 330,000; AID 720580; calls by dose curve; tested in A549 cells; further: potency means the concentration at half of the fitted maximal effect; nearly all actives have a fitted effect of over 30% in size
# Marburg entry inh: Marburg virus entry inhibition; AID 540276; Marburg virus pseudotyped entry inhibition, cell reporter; Potency, µM (doses to about 37.8 µM), inactives show at the top dose activity change, negative = inhibition, actives largely listed as inhibitors; hit rate 1.8% among 300,000; calls by dose curve; tested in HEK293 cells; further: potency means the concentration at half of the fitted maximal effect
# Numbers without * were called inactive; i = inactive; ? = inconclusive; nt = no result given; [ ] = remark or other dose. On the % scale 0 is the no-effect control and ±100 the full control effect.
SMILES,HCV inhibitor,Vaccinia mCherry,HCMV inh,Vaccinia Venus,Marburg entry inh
CC[C@]12c3[nH]c4ccc(Cl)cc4c3CCN1C(=O)[C@@H](CC(=O)NCCC1=CCCCC1)C[C@@H]2C(=O)N1CCN(C(=O)c2ccco2)CC1,32µM*,-6%,?,-20%,-7%
C[C@]12c3[nH]c4ccc(Cl)cc4c3CCN1C(=O)[C@@H](CC(=O)NCCN1CCOCC1)C[C@@H]2C(=O)N1CCOCC1,2%,i,8,-17%,nt
CC[C@]12c3[nH]c4ccc(Cl)cc4c3CCN1C(=O)[C@@H](CC(=O)NCCN1CCOCC1)C[C@@H]2C(=O)N1CCN(C(=O)c2ccco2)CC1,-1%,-24%,-28,-6%,nt
C[C@]12c3[nH]c4ccc(Cl)cc4c3CCN1C(=O)[C@@H](CC(=O)NCCC1=CCCCC1)C[C@@H]2C(=O)N1CCOCC1,11µM*,?,-23,?,7%
CC(C)N(C(=O)[C@H]1C[C@H](CC(=O)NC(C)(C)C)C(=O)N2CCc3c([nH]c4cc(CCC(=O)N(C)C)ccc34)[C@]12C)C(C)C,0.5µM*,-2%,-11,-1%,2%
C[C@]12c3[nH]c4cc(-c5ccco5)ccc4c3CCN1C(=O)[C@@H](CC(=O)NCC13CC4CC(CC(C4)C1)C3)C[C@@H]2C(=O)N1CCCCC1,6%,11µM*,-35,?,nt
CCN1C(=S)NC(c2ccccc2)C(C(=O)OC)=C1C (centres undefined),nt,nt,nt,nt,-2%[14.2 µM]
